Bioassay records deposited in PubChem by National Center for Advancing Translational Sciences (NCATS).
MCF10A rereplic – inducers of DNA re-replication in MCF 10A breast cells; AID 624296; 350,000 compounds, 2.9% hits; Potency, µM (top dose mostly 46.1 µM), without a hit: at the top dose activity, positive = re-replication, actives largely listed as activators; MCF 10A DNA re-replication, Hoechst nuclear intensity, 48 h; note: potency is the fitted concentration of half-maximal effect; % of control where 0% means no effect; nearly all actives have a fitted effect of over 50% in size
IL-1B inflam inh – blocks inflammasome-driven IL-1 beta release. AID 743279. 360,000 compounds, 4.7% hits. activity change, % at 57.5 µM. THP-1 LPS/ATP IL-1B secretion, AlphaLISA, 16 h; hits give low values; in the data active = activity change below about -50%; inconclusive = mostly about -30% to -49%; note: % is set by controls: 0 for no effect and ±100 for the full control effect
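THP-1 cells pretreated 1 hr with compounds (up to 57.5 uM final), then stimulated with LPS (250 ng/mL final) plus ATP (1.25 mM final); secreted IL-1B measured by AlphaLISA after 16 hr, decreased signal indicating inhibition.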
TDP1 cell noCPT – qHTS for Inhibitors of human tyrosyl-DNA phosphodiesterase 1 (TDP1): qHTS in cells in absence of CPT; DT40 Tdp1-/- hTDP1 cells, no CPT, ATP luminescence, 48 h; Potency, µM (titrated, usually from 46.2 µM), for inactives: at the highest dose activity change, negative = growth inhibition, usual class: inhibitors; 420,000 compounds, 15% hits; note: potency is the fitted concentration of half-maximal effect; % is set by controls: 0 for no effect and ±100 for the full control effect; nearly all actives have a fitted effect of over 55% in size
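Compound effects on proliferation are scored in DT40 Tdp1-/-;hTDP1 cells in the absence of CPT. ATP levels (CellTiter-Glo luminescence) are recorded after a ≥48 hr, 37 °C incubation.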
TDP1 cell CPT – DT40-hTDP1 cell growth loss with CPT; AID 686979; 420,000 compounds, 12% hits; Potency, µM (titrated, usually from 46.2 µM), inactives show at the top dose activity change, negative = growth inhibition, actives largely listed as inhibitors; chicken DT40 Tdp1-/-;hTDP1 cells + 20 nM CPT, ATP luminescence, 48 h; note: potency is the fitted concentration of half-maximal effect; % is set by controls: 0 for no effect and ±100 for the full control effect; nearly all actives have a fitted effect of over 55% in size
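Chicken DT40 Tdp1-/- cells stably complemented with human TDP1 were seeded at 400 cells/well in medium containing 20 nM camptothecin, exposed to pin-transferred compounds, and grown at 37 °C for at least 48 hr. Viability was read as ATP luminescence.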
BCR signal inh – blocks chronic active B-cell receptor signaling. Potency, µM (series often up to 46.1 µM), inactives show top-dose activity change, negative = inhibition, usual class: inhibitors. AID 493014. 340,000 compounds, 0.05% hits. ABC-DLBCL IkBa-CBG/CBR reporter, luminescence ratio, 4 h; active = well fitted inhibition curve with a large enough effect in the signal ratio, with a control signal flat, not every such curve was filed as active; inconclusive = small, poorly fitted or top-dose-only effect, or effect the other way, or a change in a side signal; the % refers to the signal ratio;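 note: potency is the fitted concentration of half-maximal effect; plate controls were basal doxycycline-induced cells for no effect and cells given 10 µM MG132 for full effect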
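Cell line TMD8 (human ABC DLBCL), stably expressing tet-inducible CBG68-IkBa fusion and CBR; IMDM/0.5% FBS; cpd up to 46 uM; dox induction, 4 h, 37C/5% CO2; dual luminescence; green/red ratio; MG132 control.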
SW480 rereplic – DNA re-replication induction in SW480 cells | Potency, µM (series often up to 46.1 µM), for the others: at the highest dose re-replication activation, usual class: activators | 340,000 compounds, 1.8% hits | SW480 DNA re-replication, Hoechst DNA content imaging, 48 h; note: potency is the fitted concentration of half-maximal effect; % of control where 0% means no effect; nearly all actives have a fitted effect of over 55% in size
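DNA re-replication was detected as more nuclei of elevated Hoechst intensity after 48 hr exposure to compound (23 nL pinned per well of 250 cells).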
Numbers without * were called inactive; ? = inconclusive; · = no result given; [ ] = dose if it differs, or a comment. This is a sample that favours compounds with a hit; in the whole collection about 19% have one here. Unless noted, calls come from the whole dose curve; as a rule, active = well fitted curve in the direction sought with a large enough effect; inconclusive = small, poorly fitted or top-dose-only effect, or another doubt; inactive = no such curve, though single readings can be large; an effect the other way counts as inactive or inconclusive.

SMILES | MCF10A rereplic | IL-1B inflam inh | TDP1 cell noCPT | TDP1 cell CPT | BCR signal inh | SW480 rereplic
O=C(c1ccccn1)N(Cc1ccco1)C1(C(=O)NC2CCCC2)CCCCC1 | 6% | -14 | ? | -28% | 1% | 21%
C=CCN1C(=O)S/C(=C/c2ccc(Sc3nc4ccccc4[nH]3)o2)C1=O | ? | -28 | 21µM* | 23µM* | 0% | 22%
O=C(NC1CCCCC1)C(c1cccnc1)N(C(=O)CCl)c1ccccc1Cl (stereo not drawn) | 6% | -89* | ? | ? | -11% | ?
N#C/C(=C\c1ccc(OC(F)F)cc1)C(=O)N1CCCCC1 | 13µM* | ? | ? | ? | -1% | -1%
COc1ccc(N(C(=O)c2snc(C(N)=O)c2N)C(C(=O)NC2CCCCC2)c2ccc(F)cc2)c(OC)c1 (stereo not drawn) | -7% | -22 | ? | 2.9µM* | 0% | ?
Cc1sc2ncnc(SCC(=O)N3CCOCC3)c2c1C | 8% | -6 | 0% | -5% | 0% | -1%
Oc1ccc(N=Nc2ccccc2)cc1 | -5% | 1 | ? | ? | ? | -5%
COC(=O)c1ccc(NC(=O)CN2C(=O)CCc3cc(S(=O)(=O)N4CCCCC4)ccc32)cc1 | · | · | -26% | -23% | · | ·
COC(=O)c1ccc(-c2cccc3c2OC(CNC(=O)/C=C/c2ccc(OC)c(OC)c2)C3)nc1 (stereo not drawn) | · | · | -20% | ? | · | ·
COc1ccc(NC(=O)NC2COc3ccccc3C2)c(OC)c1 (stereo not drawn) | · | · | -5% | -11% | · | ·
CC(NC(=O)C1=CC=CN2CCS(=O)(=O)N=C12)c1ccc(Cl)cc1Cl (stereo not drawn) | -1% | -10 | ? | -26% | -5% | -2%
CC(C)C[C@@H]1CN=C(N)N1C[C@@H]1CCCN1C[C@@H](C(C)C)N1C[C@@H](Cc2ccccc2)N(CCCC2CCCC2)C1=N | -50% | ? | ? | ? | ? | -1%
CCc1cccc2sc(N3CCN(C(=O)c4ccc([N+](=O)[O-])o4)CC3)nc12 | 3.7µM* | -103* | ? | ? | ? | ?
COC(=O)c1ccc(-c2cccc3c2OC(CNC(=O)c2ccc4c(c2)OCCO4)C3)nc1 (stereo not drawn) | · | · | -8% | -22% | · | ·
O=C(Cc1ccccc1[N+](=O)[O-])NCCCN1CCOCC1 | -8% | -5 | -1% | 17% | -1% | 0%
COc1ccccc1Cc1c(-c2ccc(F)cc2)nc2ccc(Br)cn12 | · | 4 | ? | ? | · | ·
CCc1ccc(/C(C)=N/Nc2cc(Cl)nc(C)n2)cc1 | 1% | -5 | ? | 23µM* | -8% | 0%
O=C(c1cc(-c2ccccc2)on1)N1CCOc2ccc(CN3CCN(c4ccccn4)CC3)cc2C1 | · | · | 1% | 8%[9.04 µM] | · | ·
Cc1cccc2cc(C#N)c(SCCN3CCCCC3)nc12 | ? | -59* | ? | ? | · | 8.2µM*
CC1=C(c2ccc(Cl)cc2)S(=O)(=O)N=C1N1CCC(C(=O)NCc2ccccc2F)CC1 | · | · | -3% | 0% | · | ·
CC(C)C(=O)Nc1cc(S(=O)(=O)N2CCOCC2)ccc1N1CCCCC1 | -11% | 10 | ? | 1% | 1% | -13%
COc1ccc(Cl)cc1NC(=O)C(C)n1nnc2sc3c(c2c1=O)CCCC3 (stereo not drawn) | · | · | 13µM* | 21µM* | · | ·
CC(C)CCn1c(Oc2ccccc2F)nc2c1c(=O)n(C)c(=O)n2C | · | · | ? | 18µM* | 9% | ·
CCOc1ccc2nc(N3C(=O)/C(=C/c4ccc(Cl)cc4)NC3=S)sc2c1 | -1% | 2 | 10µM* | ? | 2% | 1%
COC(=O)CSc1nc2sc3c(c2c(=O)n1Cc1ccccc1)CCC(C(C)(C)C)C3 (stereo not drawn) | · | · | -13% | -4% | · | ·
SMILES | MCF10A rereplic | IL-1B inflam inh | TDP1 cell noCPT | TDP1 cell CPT | BCR signal inh | SW480 rereplic
CN(Cc1ccccc1)C(=O)c1csc([C@@H]2C[C@H](O)[C@@H](CO)O2)n1 | · | 12 | -1% | -8% | · | ·
Cc1cccc(N(Cc2cc3cc(C)ccc3[nH]c2=O)C(=O)c2cccs2)c1 | 10µM* | 11 | ? | ? | 0% | -1%
CN(CC(=O)NCCc1ccccc1)S(=O)(=O)c1ccc(Br)s1 | 8% | -19 | -22% | 4% | 5% | -1%
CCOC(=O)C1=C(N)Oc2c(c(=O)[nH]c3ccccc23)C1c1ccccc1 (stereo not drawn) | ? | 25 | 13µM* | 23µM* | ? | 5%
O=C(Nc1cc(S(=O)(=O)N2CCOCC2)ccc1N1CCCCC1)c1ccccc1Br | 12% | -59* | ? | ? | 1% | 7%
OC1Cc2ccccc2C1Nc1cccc(C(F)(F)F)c1 (stereo not drawn) | -1% | -66* | ? | -3% | · | 3%
N#Cc1ccc(CN2CCN(C(=O)Cn3nc(C(N)=O)c4ccccc4c3=O)CC2)cc1 | 4% | -8 | -28% | -20% | -1% | 21µM*
CC1(C)OC(=O)C2=C(C[C@@H](CCOCc3ccccc3)O[C@@H]2c2ccc(F)cc2)O1 | · | 0 | ? | ? | · | ·
Nc1cc(Cl)ccc1C(=O)OCC(=O)NCC1CCCO1 (stereo not drawn) | 3% | 12 | -16% | 1% | 5% | 3%
COc1cc(C(=S)N2CCCCC2)ccc1OCC(=O)Nc1ccccc1Cl | ? | -70* | 23µM* | ? | 2% | ?
CCOC(=O)C(=CNc1ccc(C(F)(F)F)cc1)C(=O)OCC | 6% | -14 | -32% | 4% | 14% | -9%
CCN(C(=O)CCCCC(=O)N(CC)c1ccccc1)c1ccccc1 | 17% | 18 | 18µM* | ? | · | -3%
O=C(C[n+]1ccc(C(=O)c2ccccc2)cc1)Nc1cccc([N+](=O)[O-])c1 | · | -7 | 16µM* | 21µM* | · | ·
CCOC(=O)c1nc(Nc2ccc(C(=O)OC(C)C)cc2)c2ccccc2n1 | · | · | 4.1µM* | 5.2µM* | · | ·
O/N=C/c1ccc2cccc(OCc3ccccc3)c2n1 | 2% | 19 | -2% | -4% | -3% | -1%
CC(C)c1ccc(NC(=O)CCNS(=O)(=O)c2cc(Br)cnc2N)cc1 | 9% | -17 | ? | 16µM* | 7% | ?
COc1cccc(CNC(=O)[C@@H]2CCCN2C(=O)[C@@H]2CCCN2C(=O)c2cccs2)c1 | · | 32 | -18% | -12% | · | ·
Cc1ccc(CNC(=O)c2cc(Cl)cc(Cl)c2)n1C | 0% | 33 | 21% | -11% | -2% | -10%
